Results from PubChem BioAssay (NCI).
Several values for one entry are separate records, joined by “and”; a condition that tells them apart may be missing. Equal entries are not always repeated. This is part of a sample that, as a whole, favours compounds with a hit. Of some 79,000 tested, about 15% had one in any assay. A structure can be active in one record and inactive in another. Activity calls are given as the source filed them. No stated cut-off is given here; in the data, active means growth inhibition above about 70%; inactive means the rest.

Assays:
[1] = NCI Yeast Anticancer Drug Screen. Data for the rad50 strain (AID 155);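 further: 0% = growth of vehicle-only cultures of the same strain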; conditions: S. cerevisiae rad50 strain growth inhibition, stronger effect = higher value
Procedure, shortened: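 Cells are treated with compound, grown, and their growth is then scored against vehicle-only cultures of the same repair-deficient yeast strain.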

[2] = NCI Yeast Anticancer Drug Screen. Data for the mec2-1 strain (AID 157); conditions: S. cerevisiae mec2-1 strain, stronger effect = higher value
Procedure, shortened: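 Readout is yeast growth inhibition, normalised to vehicle-treated controls, in the mec2-1 strain exposed to compound.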

[3] = NCI Yeast Anticancer Drug Screen. Data for the sgs1 mgt1 strain (AID 161);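 further: 0% = growth of cultures given vehicle only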; conditions: S. cerevisiae sgs1 mgt1 strain, stronger effect = higher value
Procedure, shortened: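 Compounds are added to genetically altered yeast, and growth is compared with cultures given vehicle alone to give percent inhibition.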

[4] = NCI Yeast Anticancer Drug Screen. Data for the cln2 rad14 strain (AID 165);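 further: 0% = growth equal to vehicle treated cultures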; conditions: S. cerevisiae cln2 rad14 strain, stronger effect = higher value
Procedure, shortened: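 Relative to vehicle controls, growth inhibition of compound-treated cln2 rad14 yeast was recorded.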

[5] = NCI Yeast Anticancer Drug Screen. Data for the bub3 strain (AID 167); conditions: S. cerevisiae bub3 mutant strain, stronger effect = higher value
Procedure, shortened: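 Part of a panel of yeast mutants defective in DNA damage repair or cell cycle regulation. Each strain is grown with compound, and inhibition is calculated relative to solvent-treated cultures.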

[6] = NCI Yeast Anticancer Drug Screen. Data for the mlh1 rad18 strain (AID 175); conditions: S. cerevisiae mlh1 rad18 strain growth inhibition, stronger effect = higher value
Procedure, shortened: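 Test agents were incubated with a yeast strain of defined genotype (DNA damage repair defect). Inhibition of growth was derived by comparison with vehicle-exposed cultures.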

[7] = at 5.0 µM (retest, dose inferred, filed as 0.5)
[8] = at 50.0 µM (retest, dose inferred, filed as 5.0)

SMILES | growth inhibition [1, 7] | growth inhibition [1, 8] | growth inhibition ([1]; at 50.0 µM) | growth inhibition [2, 7] | growth inhibition [2, 8] | growth inhibition ([2]; at 50.0 µM) | growth inhibition [3, 7] | growth inhibition [3, 8] | growth inhibition ([3]; at 50.0 µM) | growth inhibition [4, 7] | growth inhibition [4, 8] | growth inhibition ([4]; at 50.0 µM) | growth inhibition [5, 7] | growth inhibition [5, 8] | growth inhibition ([5]; at 50.0 µM) | growth inhibition [6, 7] | growth inhibition [6, 8] | growth inhibition ([6]; at 50.0 µM)
CCOP(=O)(OCC)/C(C#N)=C/c1cccc(Br)c1 | 19% (inactive) | 88% (active) | 88.2% (active) | -4% (inactive) | 90% (active) | 87.2% (active) | 3% (inactive) | 94% (active) | 85.3% (active) | 24% (inactive) | 91% (active) | 72.2% (active) | 5% (inactive) | 92% (active) | 75.2% (active) | -3% (inactive) | 94% (active) | 85.8% (active)
[C-]#[O+].[C-]#[O+].[Ir].[O-]c1ccc2ccccc2c1N=Nc1ccccc1 | -4% (inactive) | -4% (inactive) | 74.5% (active) | -11% (inactive) | -11% (inactive) | 69.5% (inactive) | 15% (inactive) | 15% (inactive) | 62.1% (inactive) | -2% (inactive) | -2% (inactive) | 50.7% (inactive) | -20% (inactive) | -20% (inactive) | 55.1% (inactive) | -18% (inactive) | -18% (inactive) | 69.5% (inactive)
CC(C)[O-].CC(C)[O-].[O-]c1cccc2cccnc12.[O-]c1cccc2cccnc12.[Ti+4] | 6% (inactive) | 6% (inactive) | 55.5% (inactive) | 11% (inactive) | 11% (inactive) | 70.8% (active) | 4% (inactive) | 4% (inactive) | 37.6% (inactive) | 6% (inactive) | 6% (inactive) | 51.8% (inactive) | -3% (inactive) | -3% (inactive) | 64.8% (inactive) | -24% (inactive) | -24% (inactive) | 58.9% (inactive)
CCC(C)N1CN(c2ccccc2)C2(CCN(CCCC3(c4ccc(F)cc4)OCCO3)CC2)C1=O (centres undefined) | -9% (inactive) | 93% (active) | -0.8% (inactive) | -7% (inactive) | 98% (active) | 5.3% (inactive) | -6% (inactive) | 95% (active) | 34% (inactive) | -7% (inactive) | 92% (active) | 74.5% (active) | -2% (inactive) | 94% (active) | 7.55% (inactive) | -3% (inactive) | 96% (active) | 31% (inactive)
CC(=O)OC1C(=O)OCC23CCC4(C)OC4C2OC2CC(OC(=O)/C=C/C=C/C(=O)OCCC1C)C3(C)C21CO1 (centres undefined) | 99% (active) | 99% (active) | 92.6% (active) | 100% (active) | 100% (active) | 93.8% (active) | 99% (active) | 99% (active) | 93.8% (active) | 98% (active) | 98% (active) | 92.5% (active) | 99% (active) | 98% (active) | 92.6% (active) | 100% (active) | 99% (active) | 92.3% (active)
Cc1cc(N(CCCl)CCCl)ccc1C=Nc1ccc(-c2csc(COc3ccccc3)n2)c(Cl)c1 | 4% (inactive) | 93% (active) | 94% (active) | -13% (inactive) | 90% (active) | 95.6% (active) | 23% (inactive) | 95% (active) | 95% (active) | -10% (inactive) | 94% (active) | 89.1% (active) | 6% (inactive) | 91% (active) | 90.3% (active) | 52% (inactive) | 94% (active) | 94.5% (active)
CC[CH2][Sn]([Br])([Br])[CH2]CC | 29% (inactive) | 91% (active) | 83.2% (active) | 21% (inactive) | 95% (active) | 87.2% (active) | 35% (inactive) | 95% (active) | 87.1% (active) | 26% (inactive) | 87% (active) | 85.2% (active) | 31% (inactive) | 96% (active) | 83.2% (active) | 33% (inactive) | 93% (active) | 87.1% (active)
CCN(CC)C(=S)S | 66% (inactive) | 99% (active) | 48.6% (inactive) and 99.3% (active) | 66% (inactive) | 99% (active) | 28% (inactive) and 99.5% (active) | 58% (inactive) | 99% (active) | 34.9% (inactive) and 99.5% (active) | 8% (inactive) | 99% (active) | 21.3% (inactive) and 98.8% (active) | 65% (inactive) | 99% (active) | 8.05% (inactive) and 99.5% (active) | 75% (active) | 99% (active) | 26.8% (inactive) and 99.5% (active)
COc1cc[c]([Sb]([Br])([CH]=C(C)C)([CH]=C(C)C)[CH]=C(C)C)cc1 | -1% (inactive) | 67% (inactive) | 80.8% (active) | -5% (inactive) | 85% (active) | 76.5% (active) | -1% (inactive) | 62% (inactive) | 35% (inactive) | -12% (inactive) | 54% (inactive) | 49.2% (inactive) | -9% (inactive) | 72% (active) | 80.3% (active) | -6% (inactive) | 73% (active) | 72.8% (active)
CC(C)(C)C(Br)C(=O)NC(N)=O (centres undefined) | 1% (inactive) | -6% (inactive) | -8% (inactive) | -4% (inactive) | 3% (inactive) | -0.45% (inactive) | 12% (inactive) | -7% (inactive) | -19.4% (inactive) | -6% (inactive) | 2% (inactive) | 82.2% (active) | -3% (inactive) | -3% (inactive) | -12% (inactive) | -2% (inactive) | -8% (inactive) | 16.3% (inactive)
O=c1c2ccccc2[se]n1-c1ccccc1 | 6% (inactive) | 29% (inactive) | 70.2% (active) | -12% (inactive) | 32% (inactive) | 88.8% (active) | -4% (inactive) | 23% (inactive) | 81.3% (active) | -19% (inactive) | 26% (inactive) | 66.6% (inactive) | -15% (inactive) | 21% (inactive) | 4.2% (inactive) | -12% (inactive) | 62% (inactive) | 86% (active)
[O]=[Sb][c]1ccc(Cl)cc1 | 5% (inactive) | 42% (inactive) | 96.7% (active) | 3% (inactive) | 36% (inactive) | 85.5% (active) | 1% (inactive) | 56% (inactive) | 99.1% (active) | 0% (inactive) | 19% (inactive) | 54.3% (inactive) | 4% (inactive) | 48% (inactive) | 87.7% (active) | 3% (inactive) | 35% (inactive) | 93.3% (active)
CCNc1ncc2ccccc2c1-c1ccc(N2CCN(CCCl)CC2)cc1 | 15% (inactive) | 93% (active) | 97.8% (active) | 13% (inactive) | 89% (active) | 74% (active) | 11% (inactive) | 97% (active) | 98.7% (active) | 2% (inactive) | 90% (active) | 93.5% (active) | 13% (inactive) | 95% (active) | 97.2% (active) | 8% (inactive) | 97% (active) | 98% (active)
COC(=O)[C@@]12OC[C@]34[C@H]([C@@H](O)[C@@H]1O)[C@@]1(C)CC(=O)C(O)=C(C)[C@@H]1C[C@H]3OC(=O)[C@H](OC(=O)/C=C(\C)C(C)C)[C@@H]24 | 96% (active) | 99% (active) | 91.5% (active) | 95% (active) | 100% (active) | 93.7% (active) | 96% (active) | 99% (active) | 93% (active) | 96% (active) | 99% (active) | 90.8% (active) | 93% (active) | 99% (active) | 91.5% (active) | 97% (active) | 99% (active) | 92% (active)
CCOP(=O)(OCC)/C(C#N)=C/c1cccc(Cl)c1 | 1% (inactive) | 94% (active) | 90.5% (active) | -1% (inactive) | 96% (active) | 91.8% (active) | 5% (inactive) | 94% (active) | 90.8% (active) | 14% (inactive) | 94% (active) | 88.2% (active) | -6% (inactive) | 96% (active) | 89.8% (active) | 6% (inactive) | 96% (active) | 89.3% (active)
O=C(CI)NCc1ccccc1 | 22% (inactive) | 98% (active) | 97.8% (active) | 29% (inactive) | 99% (active) | 99.2% (active) | 41% (inactive) | 99% (active) | 99% (active) | 12% (inactive) | 99% (active) | 97.8% (active) | 31% (inactive) | 99% (active) | 99% (active) | 55% (inactive) | 99% (active) | 99.2% (active)
C[C@]12CC[C@H](OC(=O)COc3ccc(N(CCCl)CCCl)cc3)C[C@@H]1CC[C@@H]1[C@@H]2CC[C@]2(C)NC(=O)CC[C@@H]12 | 17% (inactive) | 50% (inactive) | 70% (active) | 7% (inactive) | 11% (inactive) | 49.2% (inactive) | 19% (inactive) | 57% (inactive) | 19.1% (inactive) | 17% (inactive) | 36% (inactive) | 5.4% (inactive) | 22% (inactive) | 59% (inactive) | 16.1% (inactive) | 25% (inactive) | 48% (inactive) | 8.2% (inactive)
CCC[CH2][Sn]([Cl])([CH2]Cl)[CH2]CCC | 97% (active) | 99% (active) | 99% (active) | 99% (active) | 100% (active) | 99.2% (active) | 98% (active) | 99% (active) | 99.4% (active) | 98% (active) | 98% (active) | 99.3% (active) | 98% (active) | 99% (active) | 99.3% (active) | 99% (active) | 99% (active) | 99.2% (active)
